# Screens (PubChem BioAssay)
# Shown is part of a subset that was picked to be rich in hits.
# mHTT CaM bind = disrupts binding of mutant huntingtin to calmodulin; AID 1671202; AlphaScreen His-mHTT/GST-CaM binding, luminescence; P42858; actives 3.6% (n = 190,000); inhibition, % at 15 µM
# Pf apPOL inh = Pf-apPOL DNA polymerase inhibition | Recombinant Pf-apPOL, molecular beacon fluorescence, 1.5 h | inhibition, % at 10 µM | actives 0.25% (n = 210,000) | AID 1794808
# Hits are given with their value; . = inactive; / = no result shown. Rule as the data show it: active = inhibition above about 50%; inactive = the rest.
SMILES,mHTT CaM bind,Pf apPOL inh
Cc1cc(=O)[nH]c(-n2nc(C)cc2N)n1,98.2,.
Cc1ccc(C)c(NS(=O)(=O)c2ccc(Cl)cc2)c1,.,.
O=[N+]([O-])c1cc(Cl)c2oc(-c3ccc(O)cc3)nc2c1,.,.
Clc1ccccc1-c1nc(COc2ccc3c(c2)OCO3)no1,.,.
Cc1cc(C)nc(NS(=O)(=O)c2ccc(NC(=O)C3COc4ccccc4O3)cc2)n1 (configuration not stated),.,.
CCc1nc(-c2ccc(C(=O)N3CCN(c4ccccc4)CC3)cc2)cs1,.,.
Cc1cccc(C(=O)N2CCN(c3ccc4c(c3)CCC4)C(=O)C2C)c1 (configuration not stated),.,.
Cc1ccc(S(=O)(=O)N2CCC(=O)N([C@H](COCc3cccc(Cl)c3)C(C)C)CC2)cc1,.,.
Cc1cccc(CN2CCc3c(cc(C(=O)NCc4ccco4)n3C)C2)c1,56.9,.
NNc1ncnc2sc3c(c12)CCN(Cc1ccccc1)C3,90,.
CC1(C)Oc2ccccc2C2CC(c3cccs3)=NN21 (configuration not stated),.,.
COc1cccc2c1OC1(CCCCC1)N1N=C(c3ccco3)CC21 (configuration not stated),.,.
Cc1ccc2c(c1)N(C(=O)Nc1ccc(Br)cc1)CC(C)O2 (configuration not stated),.,.
COc1ccccc1CCNC(=O)c1nccnc1C(=O)O,/,.
Cc1ccc(NC(=O)Cn2c(=O)n(C3CCCCC3)c3ncccc32)cc1,.,.
O=C(Nc1nc2c(F)cccc2s1)c1ccc([N+](=O)[O-])o1,.,.
O=c1[nH]c(/C=C/c2cccnc2)nc2ccccc12,100,.
Cc1ccc(-n2nc(C)c3c2OC(N)=C(C#N)C3c2c(F)cccc2Cl)cc1 (configuration not stated),.,.
COc1ccccc1CN=Cc1[nH]c2ccc(Br)c(Cl)c2c1O,71,.
O=C(Nc1cccc2cccnc12)c1ccc(-n2ccnc2)nn1,61.0,.
COc1ccc2oc(=Nc3ccc(C(=O)O)cc3)c(C(=O)Nc3ccc(OC)c(OC)c3)cc2c1,.,.
COc1cc(C2CC(=O)Nc3n[nH]c(-c4ccccc4)c32)ccc1O (configuration not stated),53.6,.
N#CCCN(C(=O)c1noc2c1CCCC2)c1ccccc1,.,.
Cn1c(Sc2n[nH]c(N)n2)nnc1[N+](=O)[O-],.,/
COc1ccccc1CC(=O)NCCc1ccccc1,63,.
SMILES,mHTT CaM bind,Pf apPOL inh
O=C(NCc1cc(-c2ccccc2)on1)c1ccc(C(F)(F)F)cc1,.,.
COc1ccc(CNc2ccccc2SC)cc1OC,.,.
Cc1ccc(S(=O)(=O)N2CCC(=O)N([C@H](COCc3cccc(Cl)c3)Cc3ccccc3)CC2)cc1,.,.
N#CC1=C(N)N(c2ccc(F)cc2)C2=C(C(=O)CCC2)C1c1ccc(Br)s1 (configuration not stated),86,.
COc1cc2c(cc1OC)C(c1cccc(Cl)c1Cl)CC(=O)N2 (configuration not stated),.,.
Cc1cc(O)c(C(C)(C)C)cc1Sc1cc(C(C)(C)C)c(O)cc1C,100.3,/
O=[N+]([O-])c1ccc(Sc2ccc(Cl)cc2)c(-c2ccn[nH]2)c1,/,.
Cc1cccc(NC(c2ccc(Cl)cc2)c2ccc3cccnc3c2O)n1 (configuration not stated),98,.
COc1ccc(OC)c(S(=O)(=O)N2CCC(c3noc(-c4ccc(C)cc4)n3)CC2)c1,.,.
Cc1sc(N)nc1-c1ccc(Cl)cc1,.,.
CC1=NN(c2ccc(Cl)c(C(=O)O)c2)C(=O)/C1=C/c1ccc(Cl)cc1,.,.
O=C(Cc1ccc([N+](=O)[O-])cc1)Nc1ccc2c(c1)OCO2,.,.
O=[N+]([O-])c1ccc(C2Nc3c(O)ccc(Br)c3C3C=CCC32)cc1 (configuration not stated),100,.
N#C/C(=C\C=C\c1ccco1)c1nc2ccccc2s1,76,.
COc1cccc(CN2CCC3(CC2)N=C(c2ccccc2)C(=O)N3)c1,58,.
O=C(c1ccccc1Cl)N1N=C2CCCCC2C1(O)C(F)(F)F (configuration not stated),.,.
CN(C)c1ccc(/C=C2\N=C(c3cccc([N+](=O)[O-])c3)OC2=O)cc1,.,97
CCN1c2cc(C)ccc2-n2cccc2C12CCN(C(=O)Nc1cccc(F)c1)CC2,72,.
COc1cccc(CN2CCN(C(=O)c3cc(OC)c(OC)c(OC)c3)CC2)c1,.,.
COCn1c(COc2cc(C)ccc2C(C)C)nc2ccccc21,.,.
Cc1nc(N2CCN(C(=O)CCCc3ccccc3)CC2)cc(-n2cccn2)n1,.,.
COc1cc(Cl)c(NC(=O)C2CCCN(c3nccc4sccc34)C2)c(OC)c1 (configuration not stated),60.2,.
